High-throughput results: PubChem, National Center for Advancing Translational Sciences (NCATS)
TDP1 cell CPT: growth inhibition of DT40 Tdp1-/-;hTDP1 cells with camptothecin (screen for TDP1 inhibitors); Potency, µM (highest dose often 46.2 µM), for the others: top-dose activity change, negative = growth inhibition, hits mostly inhibitors; actives 12% (n = 420,000); chicken DT40 Tdp1-/-;hTDP1 cells + 20 nM CPT, ATP luminescence, 48 h; note: potency is the fitted concentration of half-maximal effect; nearly all actives have a fitted effect of over 55% in size
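Chicken DT40 Tdp1-/- cells complemented with human TDP1, 400 cells/well, exposed to compounds plus 20 nM camptothecin for at least 48 h at 37 C; viability read as ATP content by CellTiter-Glo luminescence.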
DT40 TDP1 no CPT: qHTS for Inhibitors of human tyrosyl-DNA phosphodiesterase 1 (TDP1): qHTS in cells in absence of CPT | DT40 Tdp1-/- hTDP1 cells, no CPT, ATP luminescence, 48 h | Potency, µM (titrated, usually from 46.2 µM), for inactives: at the highest dose activity change, negative = growth inhibition, actives largely listed as inhibitors | actives 15% (n = 420,000) | AID 686978, 2013; note: potency is the fitted concentration of half-maximal effect; nearly all actives have a fitted effect of over 55% in size
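A cellular qHTS used chicken DT40 cells lacking endogenous Tdp1 but carrying stably transfected human TDP1. Compounds were applied without camptothecin, and cell growth kinetics were judged by ATP-dependent luminescence after ≥48 hr.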
HT1080-NT tox: kills 2HG-producing HT-1080-NT fibrosarcoma cells | HT-1080-NT fibrosarcoma viability, CellTiter-Glo ATP luminescence, 48 h | Potency, µM (titrated, usually from 46.1 µM), for the others: top-dose activity, negative = less viability, actives largely listed as cytotoxic | actives 1.6% (n = 360,000) | AID 686970;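 note: NT is the 2HG producing partner of a matched IDH1 knockdown line; potency is the fitted concentration of half-maximal effect; 0% = DMSO-treated cells and -100% = media-only wells without cells; nearly all actives have a fitted effect of over 55% in size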
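Read-out is CellTiter-Glo luminescence after 10 minutes at room temperature, following 48 hours' compound treatment of HT-1080-NT cells (750 cells/well, RPMI, 5% FBS, 37 degrees C).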
HT1080 IDH1KD tx: HT-1080 IDH1 knockdown cell toxicity (counter line); HT-1080 IDH1 knockdown viability, ATP luminescence, 48 h; Potency, µM (highest dose often 46.1 µM), for the others: at the highest dose activity, negative = toxicity, usual class: cytotoxic; actives 2% (n = 360,000); AID 686971;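 note: potency is the fitted concentration of half-maximal effect; 0% = DMSO wells and -100% = cell-free medium wells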
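IDH1KD HT-1080 cells, 750/well, RPMI + 5% FBS; compound pinned after 2 h settling; 48 h, 37 °C; CellTiter-Glo luminescence; % activity normalised to DMSO and no-cell wells; curves fitted, classed by r2 and efficacy.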
IL-1B inflam inh: inhibitors of inflammasome signaling (IL-1 beta secretion); THP-1 LPS/ATP IL-1B secretion, AlphaLISA, 16 h; stronger effect = lower value; actives 4.7% (n = 360,000); activity change, % at 57.5 µM; in the data active = activity change below about -50%; inconclusive = mostly about -30% to -49%
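THP-1 cells pretreated 1 hr with compounds (up to 57.5 uM final), then stimulated with LPS (250 ng/mL final) plus ATP (1.25 mM final); secreted IL-1B measured by AlphaLISA after 16 hr, decreased signal indicating inhibition.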
* hit, by the source's call; ? = inconclusive; . = not tested or not shown; [ ] = dose if it differs, or a comment. In the library only some 19% were active in any assay of this set; here they are far more common. Unless noted, calls come from the whole dose curve; as a rule, active = well fitted curve in the direction sought with a large enough effect; inconclusive = small, poorly fitted or top-dose-only effect, or another doubt; inactive = no such curve, though single readings can be large; an effect the other way counts as inactive or inconclusive. Unless noted, % is set by controls: 0 for no effect and ±100 for the full control effect.

SMILES | TDP1 cell CPT | DT40 TDP1 no CPT | HT1080-NT tox | HT1080 IDH1KD tx | IL-1B inflam inh
O=C1[C@@H](Oc2ccccc2)[C@@H](c2cccnc2)N1c1ccccc1 | 21µM* | 18µM* | ? | 21µM* | -5
Cc1ccnc(NC2OC(=O)c3ccccc32)c1 (stereo unspecified) | -7% | -5% | 0% | 8% | 8
CC(=O)N1c2ccccc2N=C(c2ccc(C(F)(F)F)cc2)C1C(=O)NC1CCCC1 (stereo unspecified) | ? | ? | -9% | -15% | 0
OC(Cc1ccccc1Br)c1ncc(-c2cccc(C(F)(F)F)c2)[nH]1 (stereo unspecified) | 23µM* | 16µM* | ? | 16µM* | -61*
COc1cc(/C=N/N=C(N)N)ccc1OCc1ccccc1Cl | ? | 15µM* | -16% | -22% | -66*
CCOc1[nH]n(-c2ccc(Cl)cc2)c(=O)c1C=Nc1ccc(OC)cc1 | ? | ? | 7% | 8% | -15
O=C1C=CC(=O)N1N(c1ccccc1)c1ccccc1 | 10µM* | 21µM* | -26% | ? | ?
OCC1OC(n2cnc3c(NCc4ccccc4O)ncnc32)C(O)C1O (stereo unspecified) | 1.3µM* | 1.5µM* | 13µM* | 9.2µM* | -86*
COc1ccccc1CN(C)C(=O)c1cc(-c2cc(OC)c(OC)c(OC)c2)nc2ccccc12 | 23µM* | 10µM* | 15µM* | 18µM* | ?
CCCCN(CC)CCNC(=O)C1CCN(S(=O)(=O)c2cccc3nsnc23)CC1 | 7% | 2% | 1% | 12% | 16
CCOc1cc(C2C(C(=O)OC)=C(C)NC3=C2C(=O)c2ccccc23)c(Br)cc1O (stereo unspecified) | ? | 18µM* | . | . | .
COc1ccc(C)cc1-n1nnnc1SCc1nc(N)nc(N(C)C)n1 | 4.6µM* | 6.5µM* | ? | ? | -12
O=C(Nc1nnc(C2CC2)o1)c1ccc(S(=O)(=O)N2CCCCC2)cc1 | ? | ? | -15% | -29% | -69*
COc1ccc(Cl)cc1NC(=O)CN(C)C(=O)c1ccc(OCc2ccccc2)c(OC)c1 | ? | 23µM* | -13% | -23% | -4
CCOC(=O)N1N=C(C)CC1(O)c1ccccc1 (stereo unspecified) | -25% | -29% | 21% | 20% | 8
COCCNc1nc(-c2ccc(C(=O)N(C)C)cc2)nc2ccccc12 | -17% | -29% | . | . | .
CCOC(=O)C1=CC[C@@H](c2ccc([N+](=O)[O-])cc2)N(S(=O)(=O)c2ccc(C)cc2)[C@H]1c1ccccc1 | ? | ? | 13% | 12% | 41
O=C(NNC(=S)NC(=O)c1cccs1)c1cccnc1 | ? | ? | -17% | -5% | 15
CCCC[C@H](CN[C@@H](CNC)[C@H](C)CC)NCCC12CCC(CC1)C2 | 2.6µM* | 3.7µM* | ? | ? | -68*
CCC1C(=O)NCCN1Cc1ccc2c(c1)CN(Cc1ccc(F)c(OC)c1)CCO2 (stereo unspecified) | -6%[9.04 µM] | -7% | . | . | .
Clc1ccc(N=c2ssnc2Cl)cc1 | 10µM* | 15µM* | -13% | -18% | -85*
COC(=O)c1ccc(CSc2nc3c(c(=O)[nH]2)CCC3)cc1 | ? | 21µM* | 15% | 23% | 27
C[C@@H]1CN([C@@H](C)CO)C(=O)c2cc(Br)cnc2O[C@H]1CN(C)C(=O)Cc1cccnc1 | 7% | 10% | 7% | 9% | 1
NS(=O)(=O)c1cccc(NC(=O)c2ccno2)c1 | 1% | 24% | 6% | 4% | 12
COc1ccc(CN(Cc2cc3ccc(C)cc3[nH]c2=O)Cc2nnnn2C2CCCC2)cc1 | ? | 18µM* | 1% | -25% | -58*
SMILES | TDP1 cell CPT | DT40 TDP1 no CPT | HT1080-NT tox | HT1080 IDH1KD tx | IL-1B inflam inh
COc1ccccc1NC(=O)CCn1c(=O)c2cccn2c2ccccc21 | ? | 23µM* | 12% | 15% | -4
COc1ccc(C(CNC(=O)COc2cccc(C(F)(F)F)c2)N2CCCC2)cc1 (stereo unspecified) | ? | ? | -9% | -4% | -1
CC(=O)Nc1ccc(/C=N/Nc2nc3ccccc3[nH]2)cc1 | -30% | -9% | ? | ? | -94*
CCC(C)OC(=O)c1[nH]c2c(c1C)C(=O)CC(c1ccc(N(C)C)cc1)C2 (stereo unspecified) | 23µM* | 15µM* | ? | 23µM* | 8
COc1cccc(C2C(C(=O)Nc3ccc(Cl)cc3)=C(C)Nc3nc4ccccc4n32)c1 (stereo unspecified) | 21µM* | -4% | . | . | .
Cc1ccc(C2C(C#N)=C(N)Oc3cc4c(cc32)OCO4)cc1 (stereo unspecified) | 26µM* | ? | ? | ? | -18
CC(Cl)C(=O)Nc1cc(C(F)(F)F)ccc1N1CCOCC1 (stereo unspecified) | 4% | -13% | -2% | -11% | 0
c1ccc2c(c1)CCCC2C1=NCCN1 (stereo unspecified) | -26% | -11% | ? | 8% | 3
Cc1cc(C)c2c(CC(=O)N(Cc3ccc(N(C)C)cc3)Cc3ccco3)coc2c1 | 15µM* | 21µM* | . | . | .
CN(CC(=O)Nc1cccc(F)c1)C(=O)c1cccc(S(=O)(=O)N2CC3(C)CC2CC(C)(C)C3)c1 (stereo unspecified) | ? | ? | -13% | -22% | ?
COc1ccc2c(CNCCc3ccco3)c(C(=O)O)n(Cc3ccc(C)cc3)c2c1 | -19% | ? | . | . | .
Cc1ccc(S(=O)(=O)N2CCSC2c2ccco2)cc1 (stereo unspecified) | 1% | 18µM* | -2% | -5% | -11
CCOC(=O)N1CCN(S(=O)(=O)c2ccc(C(=O)Nc3nnc(C)o3)cc2)CC1 | 3% | -2% | ? | 25% | -4
CCCC(=O)Nc1nnc(S(=O)(=O)N(CC)c2ccc(OC)cc2)s1 | 1% | -18% | -16% | -22% | -1
CNCCOc1ccccc1-c1ccccc1 | -28% | ? | -1% | 0% | -21
Cc1ccc2c(c1)cc(CN(CCc1ccccc1)C(=O)N1CCOCC1)c1nnnn12 | -21% | ? | -3% | -3% | 1
Cc1cc(Br)c2[nH]cc(CCNC(=O)c3ccco3)c2c1 | -23% | ? | 16% | 0% | 0
COC(=O)C1=C(C)N(CCCC(=O)O)C(=O)NC1c1ccccc1OS(=O)(=O)c1ccccc1[N+](=O)[O-] (stereo unspecified) | -9% | 1% | 0% | -2% | 50
CC(=O)N1c2ccc(S(=O)(=O)NCC3CCC(C(=O)Nc4cccc(F)c4)CC3)cc2CC1C (stereo unspecified) | 3.3µM* | 12µM* | . | . | .
O=C(CCc1nc2ccccc2c(=O)[nH]1)OCC(=O)N1CCc2ccccc21 | 17% | 0% | 0% | -1% | 25
